The nature of assay [1]: qHTS assay to identify small molecule agonists of the peroxisome proliferator-activated receptor delta (PPARd) signaling pathway - cell viability counter screen (AID 743211). Also: nearly all actives have a fitted effect of over 55% in size. Also: potency is read from the fitted curve at half-maximal effect. The gist of the method: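 Tox21 library compounds, delivered in DMSO, were incubated 17 h with PPARd-bla HEK293H cells; cytotoxicity was taken from CellTiter-Glo luminescence read 30 min after reagent addition.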

Assay [2] concerns the target Peroxisome proliferator-activated receptor delta (Homo sapiens) (UniProt Q03181). Briefly: qHTS assay to identify small molecule agonists of the peroxisome proliferator-activated receptor delta (PPARd) signaling pathway (AID 743212; calls by dose curve). The gist of the method:
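Cells expressing a UAS-driven beta-lactamase reporter (PPARd-bla HEK293H) were given test compounds after a 5 h settle and kept at 37 C. Reporter activity was then measured as FRET fluorescence using LiveBLAzer B/G substrate.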

Assay [3] in a line: qHTS assay to identify small molecule antagonists of the peroxisome proliferator-activated receptor delta (PPARd) signaling pathway - cell viability counter screen (AID 743213). Also: nearly all actives have a fitted effect of over 50% in size. Also: potency is read from the fitted curve at half-maximal effect. The gist of the method: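 Agonist-stimulated (L165041, 300 nM final) HEK293H PPARd UAS-bla cells are exposed to compounds for 17 h at 37 C, and ATP-based luminescence (CellTiter-Glo) from the same wells reports cytotoxicity.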
In general terms: In qHTS, concentration-response curves come from the screen itself.

For assay [4], the target named is Peroxisome proliferator-activated receptor delta (Homo sapiens) (UniProt Q03181). Briefly: qHTS assay to identify small molecule antagonists of the peroxisome proliferator-activated receptor delta (PPARd) signaling pathway (AID 743215; active = well fitted inhibition curve with a large enough effect in the signal ratio in the repeat runs, not every such curve was filed as active; the % refers to the signal ratio; also: series mostly up to about 62 µM). The procedure, abridged: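 Cells: HEK293H with a UAS-driven beta-lactamase reporter responsive to PPARd. Compounds were co-added with L165041 (300 nM, final) and incubated 17 h at 37 C before a 2 h room-temperature FRET substrate step and fluorescence reading.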

The target in assay [5] is Bile acid receptor (Homo sapiens) (UniProt Q96RI1). Briefly: qHTS assay to identify small molecule antagonists of the farnesoid-X-receptor (FXR) signaling pathway (AID 743217; active = well fitted inhibition curve with a large enough effect in the signal ratio in the repeat runs, not every such curve was filed as active; the % refers to the signal ratio; also: potency is read from the fitted curve at half-maximal effect). The gist of the method: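 Cells carrying a UAS-driven beta-lactamase reporter (GeneBLAzer FXR-UAS-bla HEK 293T) were plated and rested 5 h at 37 °C. Compounds in DMSO were added alongside chenodeoxycholic acid agonist at 50 uM final and left 16 h at 37 °C before FRET substrate readout.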

For assay [6] the target is unchanged. Briefly: qHTS assay to identify small molecule agonists of the farnesoid-X-receptor (FXR) signaling pathway (AID 743220; active = well fitted activation curve with a large enough effect in the signal ratio in the repeat runs, not every such curve was filed as active; the % refers to the signal ratio). The procedure, abridged:
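FXR-UAS-bla HEK 293T cells carrying a UAS-driven beta-lactamase reporter were plated for 5 h at 37C/5% CO2, then exposed to DMSO-dissolved Tox21 10K compounds for 16 h at 37C. A LiveBLAzer B/G FRET substrate was loaded for 2 h at room temperature before fluorescence reading.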

Assay [7] can be described thus: qHTS assay to identify small molecule antagonists of the farnesoid-X-receptor (FXR) signaling pathway - cell viability counter screen (AID 743221; active = well fitted cell-killing curve with a large enough effect in the repeat runs, not every such curve was filed as active; also: nearly all actives have a fitted effect of over 50% in size; also: potency is read from the fitted curve at half-maximal effect). The procedure, abridged: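 Cytotoxicity is taken from ATP luminescence (CellTiter-Glo, 30 min, room temperature) in FXR-bla HEK 293T cells previously incubated 16 h at 37 C with compound and chenodeoxycholic acid at 50 uM final.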

A short description of assay [8]: qHTS assay to identify small molecule agonists of the vitamin D receptor (VDR) signaling pathway - cell viability counter screen (AID 743224). Also: nearly all actives have a fitted effect of over 50% in size. Also: potency is read from the fitted curve at half-maximal effect. The procedure, abridged:
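Cells: VDR-bla, 2,000/well, settled 4 h. Treatment: compounds in DMSO, 16 h, 37C/5% CO2. Readout: CellTiter-Glo luminescence after 30 min RT.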

The nature of assay [9]: qHTS assay to identify small molecule antagonists of the vitamin D receptor (VDR) signaling pathway - cell viability counter screen (AID 743225). Also: nearly all actives have a fitted effect of over 50% in size. Also: potency is read from the fitted curve at half-maximal effect. The procedure, abridged:
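Same-well multiplex: following 16 h treatment of HEK 293T cells carrying a UAS-driven beta-lactamase reporter with compound and agonist (3 nM final), and a 2 h FRET substrate step, CellTiter-Glo was added and luminescence read after 30 min.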

Assay [10] is described as follows: qHTS assay to identify small molecule agonists of the NFkB signaling pathway - cell viability counter screen (AID 1159515; calls by dose curve; also: series mostly up to about 61 µM; nearly all actives have a fitted effect of over 55% in size). The gist of the method: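 Cells are seeded (2,000 NFkB-bla ME-180 per well), rested overnight, and dosed with DMSO-dissolved compounds for 5 hr at 37 C. Viability is then read by CellTiter-Glo luminescence after 30 min at room temperature.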

Assay [11] in a line: qHTS assay to identify small molecule agonists of the endoplasmic reticulum stress response signaling pathway - cell viability counter screen (AID 1159517; calls by dose curve; also: nearly all actives have a fitted effect of over 50% in size; also: potency is read from the fitted curve at half-maximal effect). The gist of the method: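 Cpd-treated ESRE-bla HeLa (5 hr, 37 C) → LiveBLAzer 2 hr RT → CellTiter-Glo 30 min RT → luminescence.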
Assay [12] addresses Nuclear receptor ROR-gamma (Homo sapiens) (UniProt P51449). Description: qHTS assay to identify small molecule antagonists of the retinoid-related orphan receptor gamma (ROR-gamma) signaling pathway (AID 1159521; also: nearly all actives have a fitted effect of over 50% in size; also: potency is read from the fitted curve at half-maximal effect). The procedure, abridged:
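Inducible-expression reporter assay: doxycycline (1 uM final) switched on RORγ in CHO cells bearing a ROR response element-luciferase construct, with test compounds present from 2 h beforehand. Decreased luminescence after 16 h defined antagonist activity.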

Assay [13] in a line: qHTS assay to identify small molecule agonists of the AP-1 signaling pathway - cell viability counter screen (AID 1159525; calls by dose curve; also: nearly all actives have a fitted effect of over 55% in size). The procedure, abridged:
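Each titration point was normalised to DMSO and tetra n-octyl ammonium bromide controls. The read was Cell Titer Glo luminescence after 30 min at RT, following 5 h compound exposure of ME-180 AP-1-bla cells at 37 °C.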

The nature of assay [14]: qHTS assay to identify small molecule agonists of the AP-1 signaling pathway (AID 1159526; calls by dose curve).
Assay [15] addresses Retinoic acid receptor RXR-alpha (Homo sapiens) (UniProt P19793). Description: qHTS assay to identify small molecule agonists of the RXR signaling pathway (AID 1159527; calls by dose curve; also: nearly all actives have a fitted effect of over 35% in size). The gist of the method: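 Compounds in DMSO were added to RXR-alpha-UAS-bla HEK 293T cells kept in 2% charcoal-stripped serum, and incubated 16 hr at 37 C with 5% CO2. Reporter signal came from a 2 hr B/G FRET substrate step.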

A short description of assay [16]: qHTS assay to identify small molecule agonists of the farnesoid-X-receptor (FXR) signaling pathway - cell viability counter screen (AID 743218). Also: nearly all actives have a fitted effect of over 45% in size. Also: potency is read from the fitted curve at half-maximal effect. The procedure, abridged:
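Cells were seeded, left 5 h at 37 C and 5% CO2, then dosed with compound in DMSO for 16 h. After the beta-lactamase FRET read, CellTiter-Glo was added and luminescence measured 30 min later.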

Assay [17] concerns the target Vitamin D3 receptor (Homo sapiens) (UniProt P11473). Briefly: qHTS assay to identify small molecule agonists of the vitamin D receptor (VDR) signaling pathway (AID 743222; calls by dose curve). The gist of the method:
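Cells carrying a VDR-driven beta-lactamase reporter are seeded at 2,000 per well and rested 4 h. Compounds in DMSO are added for 16 h at 37C, and FRET substrate fluorescence is measured after 2 h at room temperature.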

A short description of assay [18]: qHTS assay to identify small molecule antagonists of the retinoid-related orphan receptor gamma (ROR-gamma) signaling pathway - cell viability counter screen (AID 1159520). Also: nearly all actives have a fitted effect of over 50% in size. Also: potency is read from the fitted curve at half-maximal effect. The gist of the method: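 Tet-on ROR gamma CHO cells (1,000/well) were plated 4 hr, given compounds in DMSO for 2 hr at 37 C, then induced with 1 uM final doxycycline for 16 hr. Viability was read as ATP by CellTiter-Glo luminescence after 30 min.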

Assay [19] concerns the target Vitamin D3 receptor (Homo sapiens) (UniProt P11473). Briefly: qHTS assay to identify small molecule antagonists of the vitamin D receptor (VDR) signaling pathway (AID 743223; active = well fitted inhibition curve with a large enough effect in the signal ratio in the repeat runs, not every such curve was filed as active; the % refers to the signal ratio). The gist of the method: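 Quantitative HTS in VDR-bla reporter cells stimulated with 1alpha,25-dihydroxyvitamin D3, 3 nM final. Compound exposure 16 h, 37C, 5% CO2. Read-out: beta-lactamase FRET substrate fluorescence, 2 h RT.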

Several values for one entry are separate records, joined by “and”; a condition that tells them apart may be missing. Equal entries are not always repeated. Records with an inconclusive call do not appear. Unmarked numbers belong to inactive results. Activity calls are given as the source filed them. Unless noted, calls follow the shape of the dose curve; as a rule, active = well fitted curve in the direction sought with a large enough effect in the repeat runs; inconclusive = weak or mixed curves; inactive = no such curve, though single readings can be large; an effect the other way counts as inactive or inconclusive.

Retinoic acid receptor RXR-alpha (Homo sapiens), sequence (P19793 whole entry, looked up): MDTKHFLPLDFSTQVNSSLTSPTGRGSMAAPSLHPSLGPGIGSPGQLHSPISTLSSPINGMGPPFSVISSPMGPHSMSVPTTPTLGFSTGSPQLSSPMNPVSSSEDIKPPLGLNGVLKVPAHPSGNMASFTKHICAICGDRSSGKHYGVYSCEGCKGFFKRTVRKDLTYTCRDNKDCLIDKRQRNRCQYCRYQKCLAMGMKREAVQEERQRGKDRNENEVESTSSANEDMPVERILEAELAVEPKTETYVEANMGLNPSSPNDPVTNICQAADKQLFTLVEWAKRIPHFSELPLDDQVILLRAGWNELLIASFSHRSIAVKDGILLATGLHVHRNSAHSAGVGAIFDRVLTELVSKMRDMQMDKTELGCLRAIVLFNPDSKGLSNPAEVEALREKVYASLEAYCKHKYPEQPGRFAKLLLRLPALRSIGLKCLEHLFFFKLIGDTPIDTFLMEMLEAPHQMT
Vitamin D3 receptor (Homo sapiens), sequence (P11473 whole entry, looked up): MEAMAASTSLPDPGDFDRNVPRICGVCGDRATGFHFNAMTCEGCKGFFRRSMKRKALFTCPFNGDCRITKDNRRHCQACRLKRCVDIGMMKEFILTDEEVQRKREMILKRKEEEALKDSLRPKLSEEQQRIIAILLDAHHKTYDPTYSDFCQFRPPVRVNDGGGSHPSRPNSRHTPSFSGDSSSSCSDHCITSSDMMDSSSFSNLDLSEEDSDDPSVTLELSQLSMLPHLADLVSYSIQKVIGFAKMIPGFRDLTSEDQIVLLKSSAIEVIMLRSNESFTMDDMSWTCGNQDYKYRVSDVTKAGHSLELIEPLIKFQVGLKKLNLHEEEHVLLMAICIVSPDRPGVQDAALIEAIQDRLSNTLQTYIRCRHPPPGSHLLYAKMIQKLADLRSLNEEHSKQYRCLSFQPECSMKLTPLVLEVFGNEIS
Peroxisome proliferator-activated receptor delta (Homo sapiens), sequence (Q03181 whole entry, looked up): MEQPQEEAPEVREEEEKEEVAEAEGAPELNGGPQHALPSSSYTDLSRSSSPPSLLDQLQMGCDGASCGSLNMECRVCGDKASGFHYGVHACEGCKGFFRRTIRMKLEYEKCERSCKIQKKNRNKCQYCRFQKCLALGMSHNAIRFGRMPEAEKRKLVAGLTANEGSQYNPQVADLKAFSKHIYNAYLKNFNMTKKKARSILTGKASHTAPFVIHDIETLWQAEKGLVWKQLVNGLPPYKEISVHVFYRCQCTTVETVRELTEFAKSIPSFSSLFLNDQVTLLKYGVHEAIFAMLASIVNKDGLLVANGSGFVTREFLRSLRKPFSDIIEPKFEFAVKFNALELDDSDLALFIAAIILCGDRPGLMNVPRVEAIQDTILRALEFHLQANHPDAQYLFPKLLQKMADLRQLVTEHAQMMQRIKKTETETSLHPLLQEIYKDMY
Bile acid receptor (Homo sapiens), sequence (Q96RI1 whole entry, looked up): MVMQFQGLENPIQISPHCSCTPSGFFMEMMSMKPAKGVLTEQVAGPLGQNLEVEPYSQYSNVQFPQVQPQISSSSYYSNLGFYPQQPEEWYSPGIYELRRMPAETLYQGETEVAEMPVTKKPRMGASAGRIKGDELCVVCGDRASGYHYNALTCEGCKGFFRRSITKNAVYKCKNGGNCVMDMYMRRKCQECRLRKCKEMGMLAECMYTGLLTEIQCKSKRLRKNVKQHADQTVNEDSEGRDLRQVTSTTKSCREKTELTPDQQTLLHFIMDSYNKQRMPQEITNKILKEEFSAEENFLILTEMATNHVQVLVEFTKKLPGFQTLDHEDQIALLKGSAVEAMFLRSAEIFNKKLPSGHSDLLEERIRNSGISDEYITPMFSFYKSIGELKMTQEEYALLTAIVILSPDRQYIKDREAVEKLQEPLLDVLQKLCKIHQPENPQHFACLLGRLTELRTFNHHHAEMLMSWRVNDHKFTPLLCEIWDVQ

For `O=C1CCCCCCCCCCCCCCCO1`, the Potency result in [1], in [2], in assay [3], in [4], in assay [5] and in assay [6] was “inactive” throughout. Besides, the Potency result in assay [7], in assay [8], in assay [9], in assay [10], in assay [11] and in [12] was “inactive” throughout. In addition, the Potency entry in assay [13], in [14] and in [15] was “inactive” each time.

With `CCCCC/C=C\C/C=C\CCCCCCCC(=O)O`, the Potency entry in assay [1], in assay [2], in [3], in assay [4], in assay [5] and in assay [6] was “inactive” in each case. For the same compound, the Potency entry in [7], in assay [9], in assay [10], in [11], in assay [13] and in assay [14] was “inactive” each time.

For the compound `O=C1c2ccccc2C(=O)N1SC1CCCCC1`, the Potency in [1] is 48.9 µM (active) and 49 µM (active); in assay [8], 54.9 µM (active); in [9] it was 48.9 µM (active); in [11], 43.6 µM (active); in assay [18], 48.5 µM (active) and 54.5 µM (active); in [12] it was 27.3 µM (active). The Potency entry in assay [16], in assay [6], in [7], in [17] and in assay [10] was “inactive” throughout.

Take `Cc1c(N)cccc1C(F)(F)F`: the Potency result in assay [2], in assay [4], in [16], in assay [7], in [17] and in assay [19] was “inactive” throughout. Besides, the Potency result in assay [8], in assay [9], in assay [10], in [11], in assay [18] and in assay [13] was “inactive” each time. Moreover, the Potency entry in assay [14] and in assay [15] was “inactive” throughout.

Take `Fc1ccc(C(c2ccc(F)cc2)N2CCNCC2)cc1`: the Potency in [1] is 7.5 µM (active); in assay [3], 15 µM (active); in [5], 29.8 µM (active); in assay [16], 11.9 µM (active); in assay [7] it was 26.6 µM (active); in assay [8], 26.6 µM (active). Moreover, the Potency in assay [9] is 16.9 µM (active). Also, the Potency result in [6], in assay [17], in assay [10], in assay [11], in [12] and in assay [13] was “inactive” throughout. Besides, the Potency result in assay [14] and in assay [15] was “inactive” throughout.

Regarding `CC(C(=O)O)c1ccc2c(c1)[nH]c1ccc(Cl)cc12` (stereo not given), the Potency result in [1], in assay [3], in assay [16], in assay [6], in assay [7] and in assay [19] was “inactive” each time. Further, the Potency result in assay [8], in assay [9], in assay [10], in [11], in [18] and in [12] was “inactive” throughout. In addition, in assay [14], the Potency result is “inactive”.

Consider `Cc1cc(=O)oc2cc(O)cc(O)c12`, for which the Potency entry in assay [1], in [3], in [5], in assay [16], in [7] and in assay [9] was “inactive” each time. Further, the Potency entry in assay [10], in [11], in assay [13] and in assay [14] was “inactive” each time.

As for `O=C(O)c1cc(N=Nc2ccc([N+](=O)[O-])cc2)ccc1O`, the Potency entry in assay [1], in assay [3], in [4], in assay [7], in assay [8] and in assay [9] was “inactive” throughout. Besides, the Potency entry in assay [10], in assay [11], in assay [18], in [13] and in assay [14] was “inactive” each time. In assay [16], the Potency was 30.3 µM (active).

As for `CCOC(=O)NNc1ccc(N(CC)CC(C)O)nn1` (stereo not given), the Potency entry in assay [1], in assay [2], in assay [4], in [5], in assay [16] and in assay [6] was “inactive” each time. The Potency result in [7], in assay [19], in assay [9], in [10], in assay [11] and in assay [18] was “inactive” throughout. Also, the Potency result in assay [13], in [14] and in assay [15] was “inactive” each time.

On to `ClCCl`, for which the Potency result in assay [1], in assay [2], in assay [3], in [4], in assay [7] and in assay [17] was “inactive” each time. In addition, the Potency result in [9], in assay [10], in [11], in assay [18], in [13] and in assay [14] was “inactive” throughout. Also, the Potency result in assay [15] is “inactive”.

Values taken from PubChem BioAssay (Tox21).
